In PubChem BioAssay (Tox21):
Results filed as inconclusive are left out. A call without a number means that no potency is given here. Activity calls are given as the source filed them. Calls come from the whole dose curve; as a rule, active = well fitted curve in the direction sought with a large enough effect in the repeat runs; inconclusive = weak or mixed curves; inactive = no such curve, though single readings can be large; an effect the other way counts as inactive or inconclusive.

Target: Nuclear receptor subfamily 1 group I member 2 (Homo sapiens) (UniProt O75469)
Experiment: CYP3A4 induction through human pregnane X receptor (PXR) by small molecules, qHTS assay (AID 1346984); note: nearly all actives have a fitted effect of over 40% in size
Conditions: DPX-2 HepG2 PXR, CYP3A4-luciferin luminescence, 24 h; series mostly up to 46.1 µM
Summary of the method: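 Cells (DPX-2; HepG2 with PXR element plus CYP3A4-promoter luciferase) settled 5hr, then were treated 24hr at 37C. A 3hr, 3uM-final Luciferin-IPA step preceded luminescence measurement with One-Glo.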

Which Potency does the source give for `CCOC(=O)[C@H](CCc1ccccc1)N[C@@H](C)C(=O)N1Cc2cc(OC)c(OC)cc2C[C@H]1C(=O)O` here?
Its Potency is “inactive”.

Which Potency does the source give for `CO[C@@]1(NC(=O)CSCC#N)C(=O)N2C(C(=O)O)=C(CSc3nnnn3C)CS[C@@H]21` here?
Its Potency is “inactive”.

For `CCOC(=O)c1ccccc1O`, which Potency is on record?
The Potency was “inactive”.

Target: Nuclear receptor subfamily 1 group I member 2 (Homo sapiens) (UniProt O75469)
Experiment: Human pregnane X receptor (PXR) activation by small molecules, qHTS assay (AID 1346985); note: nearly all actives have a fitted effect of over 40% in size; note: potency is the fitted concentration of half-maximal effect
Conditions: DPX-2 HepG2 CYP3A4-luciferase, 24 h; series mostly up to 38.3 µM
Summary of the method: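 DPX-2 cells (HepG2 co-transfected with a PXR response element and a CYP3A4-promoter luciferase construct) were seeded at 2,000 per well, rested 5 hr at 37C, then exposed to DMSO-dissolved compounds for 24 hr. Activation was read as luciferase luminescence.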

`CCC(=O)Nc1ccc(O)cc1` was tested. Which Potency did it give?
Its Potency is “inactive”.

Which Potency does the source give for `CC(=O)Oc1cc(C(C)C)c(OCCN(C)C)cc1C` here?
The Potency was “inactive”.

`O=c1[nH]cnc2c1ncn2[C@@H]1O[C@H](CO)[C@@H](O)[C@H]1O` was tested. Which Potency did it give?
Its Potency is “inactive”.

With `N#Cc1ccc(C(c2ccc(C#N)cc2)n2cncn2)cc1` as the compound, how does the Potency read?
Its Potency is “inactive”.

`NS(=O)(=O)c1cc(-c2nn[nH]n2)c(NCc2cccs2)cc1Cl` was tested. Which Potency did it give?
The Potency was “inactive”.

With `Cc1c(-c2ccccc2)oc2c(C(=O)OCCN3CCCCC3)cccc2c1=O` as the compound, how does the Potency read?
The Potency was “inactive”.

`OCc1ccccc1O` was tested. Which Potency did it give?
Its Potency is “inactive”.

`C[C@@H]1CN(c2c(F)c(F)c3c(=O)c(C(=O)O)cn(C4CC4)c3c2F)C[C@H](C)N1` was tested. Which Potency did it give?
The Potency was “inactive”.

`CC(=O)N(CC(O)CN(C(C)=O)c1c(I)c(C(=O)NCC(O)CO)c(I)c(C(=O)NCC(O)CO)c1I)c1c(I)c(C(=O)NCC(O)CO)c(I)c(C(=O)NCC(O)CO)c1I` (stereo not given) was tested. Which Potency did it give?
The Potency was “inactive”.

With `CC(C)O` as the compound, how does the Potency read?
Its Potency is “inactive”.

Which Potency does the source give for `CN1CCN(c2c(F)cc3c(=O)c(C(=O)O)cn(CCF)c3c2F)CC1` here?
The Potency was “inactive”.

Which Potency does the source give for `CN1CCN(c2c(F)cc3c(=O)c(C(=O)O)cn4c3c2SCC4)CC1` here?
Its Potency is “inactive”.

`O=c1[nH]c(=O)n([C@H]2C[C@H](O)[C@@H](CO)O2)cc1C(F)(F)F` was tested. Which Potency did it give?
The Potency was “inactive”.

How did the Potency turn out when `Cc1nnc(SCC2=C(C(=O)O)N3C(=O)[C@@H](NC(=O)Cn4cnnn4)[C@H]3SC2)s1` was run?
Its Potency is “inactive”.

How did the Potency turn out when `CCCCc1ccc2nc(NC(=O)OC)[nH]c2c1` was run?
Its Potency is 4.47 µM (active).

How did the Potency turn out when `NC/C=C/C(=O)O` was run?
The Potency was “inactive”.

With `COc1ccccc1N1CCN(CCCNc2cc(=O)n(C)c(=O)n2C)CC1` as the compound, how does the Potency read?
Its Potency is “inactive”.

How did the Potency turn out when `CS(=O)(=O)c1ccc([C@@H](O)[C@@H](CF)NC(=O)C(Cl)Cl)cc1` was run?
Its Potency is “inactive”.

Which Potency does the source give for `C=CC(C)(O)CC/C=C(\C)CCC=C(C)C` (stereo not given) here?
Its Potency is “inactive”.

Which Potency does the source give for `Cc1cc(NS(=O)(=O)c2ccc(N)cc2)nc(C)n1` here?
Its Potency is “inactive”.

`CCC(=O)O[C@]1(C(=O)SCF)[C@H](C)C[C@H]2[C@@H]3C[C@H](F)C4=CC(=O)C=C[C@]4(C)[C@@]3(F)[C@@H](O)C[C@@]21C` was tested. Which Potency did it give?
Its Potency is 0.447 µM (active).

Which Potency does the source give for `FC(F)(F)C(F)(F)C(F)(F)C(F)(F)C(F)(F)C(F)(F)C(F)(F)C(F)(F)Br` here?
Its Potency is “inactive”.

`CCN(CC)CC1CCCCN1CC(=O)N1c2ccccc2C(=O)Nc2cccnc21` (stereo not given) was tested. Which Potency did it give?
Its Potency is “inactive”.

Which Potency does the source give for `CCN[C@H]1CN(CCCOC)S(=O)(=O)c2sc(S(N)(=O)=O)cc21` here?
Its Potency is “inactive”.

Which Potency does the source give for `CCCN(CCC)C(=O)C(CCC(=O)O)NC(=O)c1ccccc1` (stereo not given) here?
The Potency was “inactive”.

`CCCCN1C[C@H](O)[C@@H](O)[C@H](O)[C@H]1CO` was tested. Which Potency did it give?
The Potency was “inactive”.

`C[C@@H]1CN(c2c(F)c(N)c3c(=O)c(C(=O)O)cn(C4CC4)c3c2F)C[C@H](C)N1` was tested. Which Potency did it give?
The Potency was “inactive”.

With `COc1ccc(S(=O)(=O)Nc2nnc(CC(C)C)s2)cc1` as the compound, how does the Potency read?
The Potency was “inactive”.

With `Cc1c(C(=O)NCCO)[n+](=O)c2ccccc2n1[O-]` as the compound, how does the Potency read?
Its Potency is “inactive”.

How did the Potency turn out when `COc1ccccc1OCC(O)COC(N)=O` (stereo not given) was run?
The Potency was “inactive”.

For `CC1(C)S[C@@H]2[C@H](NC(=O)C(C(=O)O)c3ccccc3)C(=O)N2[C@H]1C(=O)O` (stereo not given in full), which Potency is on record?
The Potency was “inactive”.

For `CCN(CC)CCNC(=O)COc1ccc(Cl)cc1`, which Potency is on record?
Its Potency is “inactive”.

Which Potency does the source give for `CO[C@@]1(NC(=O)CSCC#N)C(=O)N2C(C(=O)O)=C(CSc3nnnn3C)CS[C@@H]21` here?
Its Potency is “inactive”.

With `CCOC(=O)c1ccccc1O` as the compound, how does the Potency read?
Its Potency is “inactive”.

Target: Cytochrome P450 2D6 (Homo sapiens) (UniProt P10635)
Sequence (P10635 whole entry, looked up): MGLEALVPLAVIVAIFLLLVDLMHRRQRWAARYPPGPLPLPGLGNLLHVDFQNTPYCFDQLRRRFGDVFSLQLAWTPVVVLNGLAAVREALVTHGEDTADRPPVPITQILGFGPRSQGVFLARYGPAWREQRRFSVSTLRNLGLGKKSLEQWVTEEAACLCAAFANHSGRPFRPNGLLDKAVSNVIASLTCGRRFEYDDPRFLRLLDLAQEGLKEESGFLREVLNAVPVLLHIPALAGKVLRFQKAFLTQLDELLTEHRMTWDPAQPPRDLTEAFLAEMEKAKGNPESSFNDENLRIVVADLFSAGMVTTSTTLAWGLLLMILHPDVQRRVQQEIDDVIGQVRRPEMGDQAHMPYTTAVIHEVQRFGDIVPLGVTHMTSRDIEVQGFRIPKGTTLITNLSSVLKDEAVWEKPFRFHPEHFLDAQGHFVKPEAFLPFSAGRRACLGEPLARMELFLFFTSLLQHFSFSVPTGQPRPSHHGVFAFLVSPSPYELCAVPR
Experiment: Cytochrome P450 Family 2 Subfamily D Member 6 (CYP2D6) small molecule antagonists: luciferase reporter qHTS assay (AID 1671196); note: nearly all actives have a fitted effect of over 50% in size; note: potency is the fitted concentration of half-maximal effect
Conditions: P450-Glo CYP2D6 enzyme assay, luciferin luminescence, 1 h; series mostly up to 115 µM
Summary of the method: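 Room-temperature luminescent CYP2D6 activity assay: compound preincubated 10 min with enzyme–substrate mix, NADPH-initiated reaction 1 h, detection reagent 20 min before reading.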

For `CCC(=O)Nc1ccc(O)cc1`, which Potency is on record?
Its Potency is “inactive”.

For `CC(=O)Oc1cc(C(C)C)c(OCCN(C)C)cc1C`, which Potency is on record?
Its Potency is 15.5 µM (active).

With `O=c1[nH]cnc2c1ncn2[C@@H]1O[C@H](CO)[C@@H](O)[C@H]1O` as the compound, how does the Potency read?
Its Potency is “inactive”.

How did the Potency turn out when `N#Cc1ccc(C(c2ccc(C#N)cc2)n2cncn2)cc1` was run?
The Potency was “inactive”.

For `NS(=O)(=O)c1cc(-c2nn[nH]n2)c(NCc2cccs2)cc1Cl`, which Potency is on record?
Its Potency is “inactive”.

With `Cc1c(-c2ccccc2)oc2c(C(=O)OCCN3CCCCC3)cccc2c1=O` as the compound, how does the Potency read?
The Potency was 5.49 µM (active).

`OCc1ccccc1O` was tested. Which Potency did it give?
The Potency was “inactive”.

With `C[C@@H]1CN(c2c(F)c(F)c3c(=O)c(C(=O)O)cn(C4CC4)c3c2F)C[C@H](C)N1` as the compound, how does the activity change, negative = inhibition read?
Its activity change, negative = inhibition is -28.8% [at 23.6 µM] (inactive).

`CC(=O)N(CC(O)CN(C(C)=O)c1c(I)c(C(=O)NCC(O)CO)c(I)c(C(=O)NCC(O)CO)c1I)c1c(I)c(C(=O)NCC(O)CO)c(I)c(C(=O)NCC(O)CO)c1I` (stereo not given) was tested. Which Potency did it give?
Its Potency is “inactive”.

For `CC(C)O`, which Potency is on record?
Its Potency is “inactive”.

For `CN1CCN(c2c(F)cc3c(=O)c(C(=O)O)cn(CCF)c3c2F)CC1`, which Potency is on record?
Its Potency is “inactive”.

How did the Potency turn out when `O=c1[nH]c(=O)n([C@H]2C[C@H](O)[C@@H](CO)O2)cc1C(F)(F)F` was run?
The Potency was “inactive”.

With `Cc1nnc(SCC2=C(C(=O)O)N3C(=O)[C@@H](NC(=O)Cn4cnnn4)[C@H]3SC2)s1` as the compound, how does the Potency read?
Its Potency is “inactive”.

With `CCCCc1ccc2nc(NC(=O)OC)[nH]c2c1` as the compound, how does the Potency read?
The Potency was “inactive”.

How did the Potency turn out when `NC/C=C/C(=O)O` was run?
The Potency was “inactive”.

Which Potency does the source give for `COc1ccccc1N1CCN(CCCNc2cc(=O)n(C)c(=O)n2C)CC1` here?
Its Potency is 11 µM (active).

For `CS(=O)(=O)c1ccc([C@@H](O)[C@@H](CF)NC(=O)C(Cl)Cl)cc1`, which Potency is on record?
Its Potency is “inactive”.

How did the Potency turn out when `Cc1cc(NS(=O)(=O)c2ccc(N)cc2)nc(C)n1` was run?
The Potency was “inactive”.

`CCC(=O)O[C@]1(C(=O)SCF)[C@H](C)C[C@H]2[C@@H]3C[C@H](F)C4=CC(=O)C=C[C@]4(C)[C@@]3(F)[C@@H](O)C[C@@]21C` was tested. Which Potency did it give?
The Potency was “inactive”.

Which Potency does the source give for `FC(F)(F)C(F)(F)C(F)(F)C(F)(F)C(F)(F)C(F)(F)C(F)(F)C(F)(F)Br` here?
Its Potency is “inactive”.

For `CCN(CC)CC1CCCCN1CC(=O)N1c2ccccc2C(=O)Nc2cccnc21` (stereo not given), which Potency is on record?
Its Potency is “inactive”.

Which Potency does the source give for `CCN[C@H]1CN(CCCOC)S(=O)(=O)c2sc(S(N)(=O)=O)cc21` here?
Its Potency is “inactive”.

For `CCCN(CCC)C(=O)C(CCC(=O)O)NC(=O)c1ccccc1` (stereo not given), which Potency is on record?
Its Potency is “inactive”.

`CCCCN1C[C@H](O)[C@@H](O)[C@H](O)[C@H]1CO` was tested. Which Potency did it give?
The Potency was “inactive”.

For `C[C@@H]1CN(c2c(F)c(N)c3c(=O)c(C(=O)O)cn(C4CC4)c3c2F)C[C@H](C)N1`, which activity change, negative = inhibition is on record?
Its activity change, negative = inhibition is -4.41% [at 23.6 µM] (inactive).

Which Potency does the source give for `COc1ccc(S(=O)(=O)Nc2nnc(CC(C)C)s2)cc1` here?
The Potency was “inactive”.

`Cc1c(C(=O)NCCO)[n+](=O)c2ccccc2n1[O-]` was tested. Which Potency did it give?
Its Potency is “inactive”.

Which Potency does the source give for `COc1ccccc1OCC(O)COC(N)=O` (stereo not given) here?
The Potency was “inactive”.

For `CC1(C)S[C@@H]2[C@H](NC(=O)C(C(=O)O)c3ccccc3)C(=O)N2[C@H]1C(=O)O` (stereo not given in full), which Potency is on record?
Its Potency is “inactive”.

`CCN(CC)CCNC(=O)COc1ccc(Cl)cc1` was tested. Which Potency did it give?
The Potency was 12.3 µM (active).

Which Potency does the source give for `CCOC(=O)[C@H](CCc1ccccc1)N[C@@H](C)C(=O)N1Cc2cc(OC)c(OC)cc2C[C@H]1C(=O)O` here?
The Potency was “inactive”.

Which Potency does the source give for `CO[C@@]1(NC(=O)CSCC#N)C(=O)N2C(C(=O)O)=C(CSc3nnnn3C)CS[C@@H]21` here?
Its Potency is “inactive”.

For `CCOC(=O)c1ccccc1O`, which Potency is on record?
Its Potency is “inactive”.
